Test results published in PubChem BioAssay AID686979 (National Center for Advancing Translational Sciences (NCATS), 2013).
Hit rate of the full screen: of about 420,000 compounds, about 50,000 (12%) were called active. Roughly 26% stayed inconclusive and do not appear here. This is one part of a sample in which actives are shown more often than they occur. Unmarked numbers belong to inactive results. Calls come from the whole dose curve; as a rule, active = well fitted inhibition curve with a large enough effect; inconclusive = small, poorly fitted or top-dose-only effect; inactive = flat fitted curve, though single readings scatter.

Experiment: qHTS for Inhibitors of human tyrosyl-DNA phosphodiesterase 1 (TDP1): qHTS in cells in presence of CPT; note: nearly all actives have a fitted effect of over 55% in size
Conditions: chicken DT40 Tdp1-/-;hTDP1 cells + 20 nM CPT, ATP luminescence, 48 h; series mostly up to 46.2 µM; activity change, negative = growth inhibition: at the top concentration
Source text: Human tyrosyl-DNA phosphodiesterase 1 (TDP1) is a novel repair gene, and we propose to use it as a new target for anticancer drug development. TDP1 is not an essential protein, but under treatment with topoisomerase I poison (camptothecin: CPT), TDP1 works as a critical factor for cell survival. To directly identify novel TDP1 inhibitors active in a cellular environment, we have knocked-out the Tdp1 gene in chicken DT40 cells (Tdp1-/-) and generated a complemented counterpart cells that contains a stable transfection of the human TDP1 gene (Tdp1-/-;hTDP1 cells). For the primary screen, Tdp1-/-;hTDP1 cells will be exposed to small molecules in the presence or absence of CPT, and their growth kinetics will be evaluated after 48 hours by measuring ATP activity. […] The hit compounds will then be evaluated in the presence or absence of CPT using Tdp1-/- cells. […] In tertiary assays, biochemical gel-based assays will be used to assess whether the hit compounds specifically target TDP1. To this end, we have screened this cell line against the MLSMR in two primary screens. In one screen we add CPT and in the other we screen in the absence of CPT; this AID represents the screen where CPT was present. NIH Chemical Genomics Center [NCGC] NIH Molecular Libraries Probe Centers Network [MLPCN] MLPCN Grant: MH095538 Assay Submitter (PI): Yves Pommier, NCI
DT40-hTDP1 cells with 20 nM Camptothecin (add 20 microL of 1 mM CPT stock in 1 L of cell culture medium) were dispensed at 400 cells/5microL/well in tissue culture treated 1536-well white wall/solid bottom assay plates (Greiner Bio-One North America, NC, U.S.A.) using a Multidrop Combi 8 channel dispenser (Thermo Fisher, Waltham, MA, USA). 23 nL compounds and controls were transferred using the pin tool (Kalypsys, San Diego, CA, USA) to the assay plates. The assay plates were then incubated at 37 masculineC for a minimum 48 hr. Three microL of Cell Titer Glo solution was added to the plates and incubated at RT in dark for 30 min. Luminescence was read using ViewLux (Perkin Elmer) with 1 sec exposure slow speed, high gain and 2x binning.
% is set by controls: 0 for no effect and ±100 for the full control effect; potency is the fitted concentration of half-maximal effect.

With `CCc1ccc(C(CNc2nc(C(F)(F)F)nc3ccccc23)N(C)C)cc1` (stereo not given) the Potency was 16.4 µM (active).
For `O=C(CC(c1cccs1)N1Cc2ccccc2C1=O)Nc1ccc(F)cc1F` (stereo not given), the Potency was 20.6 µM (active).
For `CC(C)(C)C1CCc2c(sc3nc(SCC(N)=O)nc(N)c23)C1` (stereo not given), the Potency was 16.4 µM (active).
In the case of `CC1(C)Cc2c(sc(NC(=O)C(=O)N3CCOCC3)c2C#N)CO1`, the Potency is reported as 20.6 µM (active).
With `S=C(NN=Cc1ccccn1)Nc1ccccn1` the Potency was 1.46 µM (active).
In the case of `c1ccc(C(=NNc2nc3ccccc3s2)c2ccccn2)cc1`, the Potency is reported as 0.164 µM (active).
For `Cc1ccc(-c2cccc([C@H]3[C@@H]4C=CC[C@@H](C)[C@@H]4C(=O)N3Cc3ccccc3)c2)cc1`, the Potency was 14.6 µM (active).
In the case of `O=[N+]([O-])c1ccc(COc2ccccc2CN2CCOCC2)cc1`, the Potency is reported as 23.1 µM (active).
With `CCCCC(=O)NC(c1ccc(OC)c(OC)c1)c1ccc2cccnc2c1O` (stereo not given) the Potency was 1.3 µM (active).
In the case of `C[n+]1ccc(/C=C/c2c[nH]c3ccccc23)cc1`, the Potency is reported as 1.03 µM (active).
For `CC1(C)CC2CC(C)(CN2c2ncnc3ccc(Br)cc23)C1` (stereo not given), the Potency was 5.17 µM (active).
For `COc1cc(OC)cc(C(=O)Nc2ccc3nc(Nc4cccc(C(F)(F)F)c4)cc(C)c3c2)c1`, the Potency was 9.2 µM (active).
With `Cc1cc(Nc2cccc(C(F)(F)F)c2)nc2ccc(NC(=O)c3ccc(=O)[nH]c3)cc12` the Potency was 16.4 µM (active).
For `CCC(C)N1C(=O)S/C(=C/c2ccc(Sc3nc4ccccc4[nH]3)o2)C1=O` (stereo not given), the Potency was 14.6 µM (active).
In the case of `CC(C)=CCN1CCC2(CCc3ccccc32)CC1`, the Potency is reported as 11.6 µM (active).
In the case of `COc1cc(CNCCSc2nnnn2C)ccc1OCc1ccc(Cl)cc1Cl`, the Potency is reported as 16.4 µM (active).

First: CN(C)C(CNC(=O)Cc1ccc([N+](=O)[O-])cc1)c1ccccc1 (stereo not given)
Second: O=C(OCc1ccc([N+](=O)[O-])cc1)C1CC(=O)N(Cc2ccccc2Cl)C1 (stereo not given)
The “activity change, negative = growth inhibition” value of the first is higher: -2.26% for the first, -4.97% for the second.

Going from `NS(=O)(=O)c1ccc(CCNc2nc(C(F)(F)F)nc3ccccc23)cc1` to `COc1ccc(CCNS(=O)(=O)c2cccc3cccnc23)cc1OC`, the “activity change, negative = growth inhibition” value rises from -27.3% to -2.46%.

First: CCN(CC)CCCN=C(N)N
Second: CCc1nnc(NC(=O)CCCSc2nc3ccccc3[nH]2)s1
The “activity change, negative = growth inhibition” value of the first is lower: -4.33% for the first, 10.8% for the second.

First: Cc1nc2ccc(S(=O)(=O)NC(C(=O)NCc3ccccc3Cl)C(C)C)cc2s1 (stereo not given)
Second: Cc1nc2ccccc2c(=O)n1NC(=O)c1ccc(Cl)c([N+](=O)[O-])c1
The “activity change, negative = growth inhibition” value of the first is higher: 4.06% for the first, -1.58% for the second.

Going from `COc1cc(C(CC(=O)NCCC(C)C)N2Cc3ccccc3C2=O)cc(OC)c1OC` (stereo not given) to `O=C(O)CC(c1ccccc1F)N1Cc2ccccc2C1=O` (stereo not given), the “activity change, negative = growth inhibition” value rises from -7.29% to -6.62%.

Compared with `CN(C)CCSc1nc(N)c2c3c(sc2n1)COC(C)(C)C3`, `Nc1nc(SCC(=O)NCCN2CCOCC2)nc2sc3c(c12)CCC3` is higher in “activity change, negative = growth inhibition” value: -2.4% for the first, 1.37% for the second.

Going from `Cc1cnc(-n2ncc(C(=O)N3CCN(C(C)C)CC3)c2-c2ccco2)nc1-c1ccc(F)cc1` to `CCN(CC(=O)Nc1c(F)cccc1F)C(=O)c1ccc(-c2ccc(C(C)=O)cc2)o1`, the “activity change, negative = growth inhibition” value falls from -0.952% to -25.2%.

First: O=c1o[nH]c(-c2ccccc2)c1N=Nc1c(F)cccc1Cl
Second: S=c1[nH]nc(-c2ccccc2)n1/N=C/c1c[nH]c2ccccc12
The “activity change, negative = growth inhibition” value of the first is lower: -4.76% for the first, -3.77% for the second.

First: COC(=O)c1c(NC(=O)C(=O)N2CCCCC2)sc2c1CC(C)(C)OC2
Second: CCOC(=O)N1CCN(C(=O)C(=O)Nc2sc3c(c2C#N)CC(C)(C)OC3)CC1
The “activity change, negative = growth inhibition” value of the first is lower: -21.8% for the first, -9.35% for the second.

First: CCOc1cc(NC(=O)Nc2ccccc2)c(OCC)cc1NC(=O)CC
Second: COc1ccc(C)cc1N(CC(=O)NC(C)c1ccccc1)S(C)(=O)=O (stereo not given)
The “activity change, negative = growth inhibition” value of the first is lower: 1.31% for the first, 6.36% for the second.

First: CN(NC(=O)C1CC(=O)N(c2ccccc2)C1)C1=NS(=O)(=O)c2ccccc21 (stereo not given)
Second: O=C(Nc1ccccc1Cl)O/N=C(/c1ccccc1)c1ccccn1
The “activity change, negative = growth inhibition” value of the first is higher: 8.09% for the first, 4.12% for the second.

First: CNC(=O)C(=O)N/N=C/c1ccccn1
Second: O=C(N/N=C/c1ccccn1)C12CC3CC(CC(C3)C1)C2
The “activity change, negative = growth inhibition” value of the first is higher: -1.38% for the first, -3.23% for the second.

Compared with `CC(=O)N1CCN(C(=O)C2(NC(=O)Nc3ccc(C)cc3)CCCCC2)CC1`, `CCN1CCN(C(=O)C2CCN(S(=O)(=O)c3cc(Cl)ccc3Cl)CC2)CC1` is lower in “activity change, negative = growth inhibition” value: 14.9% for the first, 3.59% for the second.

First: CC(=O)NCC(=O)N1CCC(n2nccc2NC(=O)CCCc2ccccc2)CC1
Second: CC(C)=CCN1CCN(CCCc2ccccc2)CC1CCO (stereo not given)
The “activity change, negative = growth inhibition” value of the first is higher: -1.7% for the first, -2.58% for the second.

Going from `c1ccc2sc(NN=C3CCCC3)nc2c1` to `O=C(NC1CCCC1)C(=O)c1c[nH]c2ccccc12`, the “activity change, negative = growth inhibition” value rises from -10.2% to -2.79%.

Going from `CC(C)CN1C(=O)CN(S(C)(=O)=O)CC1(C)C(=O)NCc1ccccc1` (stereo not given) to `CC(C)CNC(=O)C1(C)CCCN1C(=O)CSc1ccccc1` (stereo not given), the “activity change, negative = growth inhibition” value falls from -2.61% to -17.6%.

Compared with `Cc1ccc(S(=O)(=O)NCC(=O)N(CC(=O)NC(C)(C)C)Cc2cccs2)cc1`, `CC(Oc1cccc(Cl)c1)C(=O)Nc1ccc(S(=O)(=O)Nc2ncccn2)cc1` (stereo not given) is lower in “activity change, negative = growth inhibition” value: -4.73% for the first, -22.1% for the second.

Compared with `Cc1cc(C)cc(C(=O)OCC(=O)NCCNC(=O)COC(=O)c2cc(C)cc(C)c2)c1`, `O=C(COC(=O)Cc1ccccc1F)NNC(=O)c1ccc(Cl)cc1` is higher in “activity change, negative = growth inhibition” value: -13.7% for the first, -7.31% for the second.

First: Cc1cccc([C@@H]2[C@@H]3C(=O)N(Cc4ccccc4)C(=O)[C@@H]3[C@]3(Cc4ccc(Cl)cc4)C(=O)N(c4cccc(Cl)c4)C(=O)N23)c1
Second: O=C1c2cccc3cccc(c23)C(=O)N1c1cccc(O)c1
The “activity change, negative = growth inhibition” value of the first is higher: 9.53% for the first, -18.4% for the second.

Going from `COc1ccc(CN2CCNC(=O)C2CC(=O)N(C)Cc2ccccn2)cc1OC` (stereo not given) to `COc1cc(CNCCSc2nnnn2C)ccc1OCc1c(F)cccc1Cl`, the “activity change, negative = growth inhibition” value falls from 3.3% to -28.8%.

Going from `O=[N+]([O-])c1ccc(N2CCOCC2)cc1` to `CC1(C(=O)NS(=O)(=O)c2ccc(C#N)cc2)CCN1C(=O)CC1CCCC1` (stereo not given), the “activity change, negative = growth inhibition” value falls from -4.01% to -5.1%.

First: C=CCn1c(COc2cccc3cccnc23)nnc1SCC(=O)OC
Second: COc1ccc(/C=N/NC(=O)c2cccc(C(F)(F)F)c2)cc1
The “activity change, negative = growth inhibition” value of the first is lower: -14.3% for the first, 0.721% for the second.

Compared with `O=C(O)CSc1c2c(nc3cc(C(=O)Nc4cccc(C(F)(F)F)c4)ccc13)CCCC2`, `COc1ccc(NC(=O)C(=O)NCC(=O)Nc2cccc(C(F)(F)F)c2)cc1` is higher in “activity change, negative = growth inhibition” value: -7% for the first, 15.1% for the second.

Going from `CCCCSc1nc2ccccc2[nH]1` to `Cn1nnnc1SCCNCc1ccc(Cl)c(Cl)c1`, the “activity change, negative = growth inhibition” value rises from -15.7% to -1.39%.

For `Cc1nnc(SCC(=O)Nc2ncc3c(n2)CC(C)(C)CC3=O)s1`, the “activity change, negative = growth inhibition” value was -8.13%.
